# Measurements: paper PMC4336329 (PLoS ONE, 2015)
# The campaign covered roughly 310,000 compounds. About 2,200 (0.71%) showed an effect of 50% or more. The effect is printed as a negative number. The entries come from a sample that favours strong results as a whole.
# Target: human ether-à-go-go-related gene (hERG) potassium channel (human, UniProt Q12809)
# Assay: primary screen, population patch clamp on CHO cells stably expressing hERG; higher = less effect of the substance
# Method: Briefly, Chinese hamster ovary (CHO) cells stably expressing the hERG channel were dislodged from tissue culture flasks and dispensed into PPC plates. […] During the recording, background leak currents were estimated by a 100 ms step to -80 mV from an initial holding potential of -70 mV and subtracted from the subsequent current measurement. The campaign was conducted in two phases using slight differences in recording protocol. In the first phase, the initial voltage pulse used a 100 ms step to -30 mV from a holding potential of -70 mV, a 2 s conditioning step to +25 mV, and a 2 s test step to -30 mV. During the second phase of the screen, the potential during the conditioning step was raised to +45 mV. In both phases of the campaign, a secondary voltage pulse was applied using the same parameters as the second phase initial pulse. The initial and secondary pulses were applied in the absence of compound, and upon application of 1 μM and 10 μM test concentrations. Small molecule effects on hERG current density were quantified by […].
# human ether-à-go-go-related gene (hERG) potassium channel, sequence (Q12809 whole entry, looked up): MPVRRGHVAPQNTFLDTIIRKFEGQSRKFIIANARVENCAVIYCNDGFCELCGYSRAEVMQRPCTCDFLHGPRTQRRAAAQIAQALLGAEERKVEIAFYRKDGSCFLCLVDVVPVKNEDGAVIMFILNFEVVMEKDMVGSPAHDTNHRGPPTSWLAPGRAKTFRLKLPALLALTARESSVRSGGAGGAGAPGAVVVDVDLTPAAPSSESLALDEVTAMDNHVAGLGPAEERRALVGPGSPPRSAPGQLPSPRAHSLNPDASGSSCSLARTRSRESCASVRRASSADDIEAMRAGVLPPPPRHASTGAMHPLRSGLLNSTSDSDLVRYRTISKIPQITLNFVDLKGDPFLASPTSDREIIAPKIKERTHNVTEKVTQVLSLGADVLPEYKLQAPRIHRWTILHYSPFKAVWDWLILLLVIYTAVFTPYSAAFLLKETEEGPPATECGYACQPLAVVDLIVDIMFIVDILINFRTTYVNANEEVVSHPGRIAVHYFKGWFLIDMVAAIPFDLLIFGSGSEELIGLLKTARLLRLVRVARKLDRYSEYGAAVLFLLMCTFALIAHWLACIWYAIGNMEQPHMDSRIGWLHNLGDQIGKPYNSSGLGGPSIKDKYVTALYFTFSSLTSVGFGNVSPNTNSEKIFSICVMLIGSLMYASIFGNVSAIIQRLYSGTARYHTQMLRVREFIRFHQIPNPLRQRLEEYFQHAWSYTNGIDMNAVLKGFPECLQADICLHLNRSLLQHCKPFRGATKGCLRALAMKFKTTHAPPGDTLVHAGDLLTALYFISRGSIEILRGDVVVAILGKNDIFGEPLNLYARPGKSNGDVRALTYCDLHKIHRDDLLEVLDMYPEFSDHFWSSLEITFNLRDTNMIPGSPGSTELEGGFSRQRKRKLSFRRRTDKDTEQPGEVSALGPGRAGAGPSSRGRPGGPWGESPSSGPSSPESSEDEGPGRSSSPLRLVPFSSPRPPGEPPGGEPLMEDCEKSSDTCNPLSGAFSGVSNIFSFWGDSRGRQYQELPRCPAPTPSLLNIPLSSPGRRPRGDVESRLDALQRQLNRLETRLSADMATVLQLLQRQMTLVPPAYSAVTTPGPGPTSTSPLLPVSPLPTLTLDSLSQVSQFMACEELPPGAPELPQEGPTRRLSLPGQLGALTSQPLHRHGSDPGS
row,SMILES,"hERG current change (%, negative = inhibition) at 1uM"
1,C/C(=N\NC(=O)c1cc(C)[nH]n1)c1ccc(-c2ccccc2)cc1,13.7%
2,CCC(CC)c1nnc(NC(=O)c2ccc(N3CCCCC3)c([N+](=O)[O-])c2)s1,-9.23%
3,O=C(O)c1ccc(S(=O)(=O)NC2CCCCCC2)cc1,13.5%
4,Cc1ccc(CCNC(=O)c2ccc3nc4ccccc4c(=O)n3c2)cc1,14.3%
5,COCCn1cc(C(=O)NCc2ccco2)c2c3ccccc3n(C)c2c1=O,5.73%
6,CCc1ccc(CN2CCC(n3nccc3NC(=O)C3CCCC3)CC2)cc1,-68.2%
7,Cc1ccc(-n2ncc3c2CCCC3NC(=O)c2csnn2)cc1C (centres unmarked),2.61%
8,COc1ccccc1S(=O)(=O)CC(O)COc1ccc(F)cc1Cl (centres unmarked),12.6%
9,O=C(N/N=C\c1cccnc1)c1cc(-c2ccc(Cl)s2)[nH]n1,8.22%
10,COc1ccc(Cl)c(N2CCN(CCCNC(=O)Nc3ccc(C)cc3)CC2)c1,-24.5%
11,CC(C)C[C@@H](C(=O)NC1CCN(Cc2ccccc2)CC1)N1C(=O)N2CCc3c([nH]c4ccccc34)[C@@]2(C)C1=O,-12.1%
12,Cc1ccc(C)c(Nc2ncnc(N)c2[N+](=O)[O-])c1,9.83%
13,COc1ccc2nc3ccccc3nc2c1NC(=O)c1ccccc1Cl,-1.38%
14,O=C(NC1CCN(Cc2ccccc2)CC1)C1CCN(c2nnc(-n3cccc3)s2)CC1,-28.2%
15,Cc1cc(Cl)ccc1OCC(O)CNCCc1ccc(S(N)(=O)=O)cc1 (centres unmarked),-58.2%
16,CCN(CC)CCOC(=O)C(Cc1ccco1)Cc1cccc2ccccc12.O=C(O)C(=O)O (centres unmarked),-62.8%
17,Oc1c(Br)cc(/C=N/n2c(-c3ccccc3)n[nH]c2=S)c(Br)c1O,17.1%
18,COCCOc1nc2ccccc2nc1C,6.8%
19,CCC1C(=O)CC(c2ccc([N+](=O)[O-])cc2)NC1c1ccc([N+](=O)[O-])cc1 (centres unmarked),-69.7%
20,Cc1cc(-c2nn(-c3ccccc3F)cc2CN2CCC(O)CC2)c(C)s1,-0.852%
21,CN(C)C(=O)C12CCC(C)(C(=O)C1Br)C2(C)C (centres unmarked),14.5%
22,O=C(CCC1CCCCC1)NCCN1C2=NC[C@@H](Cc3ccccc3)N2C[C@H]1Cc1ccc(O)cc1,-0.771%
23,CC1(C)Cc2c(c(=S)nc(-c3ccccc3)n2CCN2CCOCC2)CO1,6.74%
24,O=C(O)C1CCCN1C(=O)NC1CCCCC1 (centres unmarked),17.1%
25,Cc1cccc2nc(-c3ccco3)c(Nc3ccc4c(c3)OCO4)n12,5.48%
26,CCN(CC)CCNC(=O)c1ccc(Cl)c(S(=O)(=O)N2CCCCCC2)c1.Cl,-52.2%
27,CCC(C)(C(=O)NC1CCCCC1)N(CC1CCCO1)C(=O)c1ccccn1 (centres unmarked),-80.8%
28,O=C(OCC(=O)N1CCCC1=O)c1ccc(F)c(S(=O)(=O)N2CCOCC2)c1,-4.67%
29,COc1ccc(OCC(O)COc2ccc(C(=O)O)cc2)cc1 (centres unmarked),8.21%
